Experimental findings from ChEMBL document CHEMBL3988442, “University of Dundee, Small-Polar-MMV Screening Library” (2021) are described below.

For some of these results: Results with a measured potency or affinity are listed apart.

Holding throughout (parameters): scale not given: direction of the effect not stated beside the values
The target of experiment [1] is Protein translocase subunit SecA (Escherichia coli (strain K12)) (UniProt P10408). Description: Assay to Identify E. coli SecA ATPase Inhibitors. The following applies: 30 µM. It counts as functional.
Sequence of Protein translocase subunit SecA (Escherichia coli (strain K12)) (P10408 whole entry): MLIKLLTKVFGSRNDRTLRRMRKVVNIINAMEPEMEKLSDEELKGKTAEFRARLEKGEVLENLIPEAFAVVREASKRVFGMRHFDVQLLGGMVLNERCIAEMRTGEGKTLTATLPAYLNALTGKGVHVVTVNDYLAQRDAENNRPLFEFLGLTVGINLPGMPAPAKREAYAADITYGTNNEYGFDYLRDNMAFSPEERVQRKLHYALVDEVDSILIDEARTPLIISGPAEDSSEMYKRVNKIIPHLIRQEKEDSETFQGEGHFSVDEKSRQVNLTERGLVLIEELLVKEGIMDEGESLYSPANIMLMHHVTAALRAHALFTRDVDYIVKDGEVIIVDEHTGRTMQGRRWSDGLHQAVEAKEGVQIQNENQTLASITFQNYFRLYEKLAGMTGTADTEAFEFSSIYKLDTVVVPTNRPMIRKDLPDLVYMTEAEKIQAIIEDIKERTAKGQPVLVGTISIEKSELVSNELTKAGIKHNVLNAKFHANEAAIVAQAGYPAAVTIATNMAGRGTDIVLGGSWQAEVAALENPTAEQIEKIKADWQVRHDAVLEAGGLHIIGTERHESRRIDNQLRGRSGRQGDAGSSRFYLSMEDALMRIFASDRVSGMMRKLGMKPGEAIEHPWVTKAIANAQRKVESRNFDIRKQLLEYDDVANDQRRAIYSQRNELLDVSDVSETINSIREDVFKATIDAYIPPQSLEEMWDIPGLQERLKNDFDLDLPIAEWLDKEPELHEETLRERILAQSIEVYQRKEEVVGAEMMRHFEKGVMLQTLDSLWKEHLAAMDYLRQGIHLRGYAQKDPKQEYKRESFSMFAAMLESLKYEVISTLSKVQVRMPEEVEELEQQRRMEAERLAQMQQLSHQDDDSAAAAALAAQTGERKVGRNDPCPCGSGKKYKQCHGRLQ
The target in experiment [2] is T1, Ubiquitin-activating enzyme e1, putative (Leishmania donovani (strain BPK282A1)) (UniProt E9BSI1).
T1 sequence (whole entry): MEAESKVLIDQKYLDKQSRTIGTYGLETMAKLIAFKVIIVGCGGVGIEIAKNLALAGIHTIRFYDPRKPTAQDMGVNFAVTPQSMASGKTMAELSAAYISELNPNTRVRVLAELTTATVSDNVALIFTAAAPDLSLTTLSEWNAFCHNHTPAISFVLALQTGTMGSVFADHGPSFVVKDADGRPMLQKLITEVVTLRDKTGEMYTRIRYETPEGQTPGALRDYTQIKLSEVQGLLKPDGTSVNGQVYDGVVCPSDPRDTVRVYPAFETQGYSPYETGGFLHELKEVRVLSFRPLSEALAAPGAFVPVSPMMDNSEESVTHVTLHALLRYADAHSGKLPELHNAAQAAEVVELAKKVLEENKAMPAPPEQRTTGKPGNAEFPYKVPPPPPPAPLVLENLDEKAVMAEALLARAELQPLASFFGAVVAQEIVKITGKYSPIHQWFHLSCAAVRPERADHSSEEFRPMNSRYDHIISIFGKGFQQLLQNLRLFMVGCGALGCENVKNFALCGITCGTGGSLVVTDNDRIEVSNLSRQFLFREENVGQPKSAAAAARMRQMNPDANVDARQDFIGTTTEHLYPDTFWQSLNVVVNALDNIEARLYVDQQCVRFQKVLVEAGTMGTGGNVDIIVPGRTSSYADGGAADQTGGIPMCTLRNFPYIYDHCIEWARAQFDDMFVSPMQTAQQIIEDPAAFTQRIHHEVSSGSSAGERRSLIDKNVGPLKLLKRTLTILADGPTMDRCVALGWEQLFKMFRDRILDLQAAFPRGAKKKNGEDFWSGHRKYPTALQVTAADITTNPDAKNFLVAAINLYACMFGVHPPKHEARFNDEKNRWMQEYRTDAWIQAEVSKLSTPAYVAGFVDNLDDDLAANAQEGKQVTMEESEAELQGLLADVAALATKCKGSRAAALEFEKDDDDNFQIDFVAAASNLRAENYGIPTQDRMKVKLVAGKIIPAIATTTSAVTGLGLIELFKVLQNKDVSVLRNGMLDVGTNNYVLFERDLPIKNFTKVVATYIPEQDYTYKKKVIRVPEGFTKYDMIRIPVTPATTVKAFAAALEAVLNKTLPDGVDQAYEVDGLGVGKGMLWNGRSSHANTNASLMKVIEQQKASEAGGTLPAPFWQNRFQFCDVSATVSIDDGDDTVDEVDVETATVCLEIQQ
The experiment can be described thus: Leishmania donovani Ubiquitin Activating Enzyme (LdE1). It is filed as functional. The following applies: 30 µM.

Experiment [3] addresses AMP-activated protein kinase, AMPK (Homo sapiens) (UniProt P54646+O43741+P54619+Q9UGJ0+Q9Y478+Q13131+Q9UGI9). The experiment can be described thus: AMP-dependent Kinase enzyme assay. An in vitro enzyme assay that detects ADP turnover that is directly proportional to AMPK activity. This uses naive AMPK that is activated during the assay with MK-8722. It is filed as functional. The note with it: 30 µM.

Experiment [4] deals with Sialic acid-binding Ig-like lectin 9 (Homo sapiens) (UniProt Q9Y336). The experiment can be described thus: Hs-Siglec9 ALPHAscreen SOP 20170721. The note with it: 10 µM.
Sequence of Sialic acid-binding Ig-like lectin 9 (Homo sapiens) (Q9Y336 whole entry): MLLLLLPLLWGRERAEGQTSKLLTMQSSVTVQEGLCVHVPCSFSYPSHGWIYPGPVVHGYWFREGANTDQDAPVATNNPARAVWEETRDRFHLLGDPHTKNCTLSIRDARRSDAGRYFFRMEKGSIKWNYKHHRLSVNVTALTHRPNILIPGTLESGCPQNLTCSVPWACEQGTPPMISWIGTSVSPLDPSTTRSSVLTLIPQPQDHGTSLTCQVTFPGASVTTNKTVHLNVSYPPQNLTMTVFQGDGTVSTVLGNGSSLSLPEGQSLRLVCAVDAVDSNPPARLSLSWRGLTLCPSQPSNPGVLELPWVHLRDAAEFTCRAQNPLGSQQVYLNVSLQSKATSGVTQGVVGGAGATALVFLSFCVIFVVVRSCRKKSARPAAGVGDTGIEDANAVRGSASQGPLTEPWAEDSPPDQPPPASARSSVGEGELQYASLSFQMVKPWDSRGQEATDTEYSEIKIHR
Another experiment concerns Trypanosoma cruzi. Description: Trypanosoma cruzi phosphomannomutase and mannose-1-phosphate guanylyltransferase assay. It counts as functional. The following applies: 10 µM.
The target in experiment [5] is T2, Arginase-2, mitochondrial (Homo sapiens) (UniProt P78540).
T2 sequence (whole entry): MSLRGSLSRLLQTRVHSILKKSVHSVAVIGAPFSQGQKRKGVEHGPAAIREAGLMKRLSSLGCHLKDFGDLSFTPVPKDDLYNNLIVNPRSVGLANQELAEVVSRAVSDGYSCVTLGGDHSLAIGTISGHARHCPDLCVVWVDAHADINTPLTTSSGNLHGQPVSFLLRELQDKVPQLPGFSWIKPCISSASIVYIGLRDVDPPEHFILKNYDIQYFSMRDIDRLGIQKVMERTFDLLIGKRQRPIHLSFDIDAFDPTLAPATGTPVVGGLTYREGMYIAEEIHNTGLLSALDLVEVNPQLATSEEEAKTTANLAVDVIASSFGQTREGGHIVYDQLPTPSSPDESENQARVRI
Description: in vitro enzyme assay to detect the production of urea directly proportional to the activity of Arginase II. Further: in the data most compounds retested in dose-response had high values. It counts as functional. The following applies: 33.3 µM.

The target of experiment [6] is T3, Proteasome subunit beta (Trypanosoma cruzi) (UniProt O96673).
T3 sequence (whole entry): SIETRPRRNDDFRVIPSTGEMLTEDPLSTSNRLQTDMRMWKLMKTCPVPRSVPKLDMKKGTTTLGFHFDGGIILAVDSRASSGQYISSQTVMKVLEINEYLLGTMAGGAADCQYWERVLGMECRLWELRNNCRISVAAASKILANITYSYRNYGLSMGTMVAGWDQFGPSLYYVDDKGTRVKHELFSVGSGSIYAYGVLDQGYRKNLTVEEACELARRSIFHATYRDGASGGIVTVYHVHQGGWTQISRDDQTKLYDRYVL
Description: Trypanosoma cruzi proteasome chymotrypsin-like activity (TcProtChymo) assay. Further: in the data most compounds retested in dose-response had high values. It counts as functional. The note with it: 9.37 µM.

The species named for another experiment is Homo sapiens. Description: To identify inhibition of the IFN signalling (Jak-Stat) pathway via expression of an eGFP reporter gene under the control of an IFN-stimulated response element (ISRE) containing MxA promoter. It is filed as functional. The note with it: 30 µM. (In a reporter assay the amount or activity of a reporter protein is the signal.)
Experiment [7] deals with T4, Tyrosyl-tRNA synthetase, putative (Trypanosoma cruzi (strain CL Brener)) (UniProt Q4DSP6).
T4 sequence (whole entry): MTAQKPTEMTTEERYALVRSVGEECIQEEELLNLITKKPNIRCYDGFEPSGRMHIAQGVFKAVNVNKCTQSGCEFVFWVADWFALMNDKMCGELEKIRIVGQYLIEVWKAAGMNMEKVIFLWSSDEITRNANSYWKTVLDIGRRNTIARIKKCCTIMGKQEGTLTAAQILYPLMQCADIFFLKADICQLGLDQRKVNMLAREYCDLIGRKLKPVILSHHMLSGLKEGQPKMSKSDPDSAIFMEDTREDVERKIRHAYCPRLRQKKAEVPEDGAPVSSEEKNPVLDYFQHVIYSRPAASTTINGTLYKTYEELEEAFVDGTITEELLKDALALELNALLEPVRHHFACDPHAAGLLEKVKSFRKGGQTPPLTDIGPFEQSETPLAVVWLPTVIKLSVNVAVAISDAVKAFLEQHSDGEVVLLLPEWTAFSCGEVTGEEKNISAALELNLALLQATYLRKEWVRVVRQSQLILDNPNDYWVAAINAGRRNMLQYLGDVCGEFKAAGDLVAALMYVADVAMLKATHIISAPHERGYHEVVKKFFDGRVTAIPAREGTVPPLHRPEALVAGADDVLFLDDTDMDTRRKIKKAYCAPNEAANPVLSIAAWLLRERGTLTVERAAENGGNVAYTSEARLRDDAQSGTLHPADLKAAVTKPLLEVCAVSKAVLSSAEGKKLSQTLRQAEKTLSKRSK
The experiment can be described thus: Trypanosoma cruzi tyrosyl tRNA synthetase (TcYRS) _High Tyrosine SOP. Further: in the data most compounds retested in dose-response had high values. It is filed as functional. The following applies: 30 µM.

For experiment [8], the target named is T4, Tyrosyl-tRNA synthetase, putative (Trypanosoma cruzi (strain CL Brener)). Description: Trypanosoma cruzi tyrosyl tRNA synthetase (TcYRS) SOP. It counts as functional. The note with it: 30 µM.
Experiment [9] has as its target Chromo domain-containing protein 1 (Saccharomyces cerevisiae (strain ATCC 204508 / S288c) (Baker's yeast)) (UniProt P32657). Description: ScCHD-1 Enzyme Inhibition Assay. Further: in the data most compounds retested in dose-response had high values. It counts as functional. The following applies: 30 µM.

Sequence of Chromo domain-containing protein 1 (Saccharomyces cerevisiae (strain ATCC 204508 / S288c) (Baker's yeast)) (P32657 whole entry, the tested form may be a part): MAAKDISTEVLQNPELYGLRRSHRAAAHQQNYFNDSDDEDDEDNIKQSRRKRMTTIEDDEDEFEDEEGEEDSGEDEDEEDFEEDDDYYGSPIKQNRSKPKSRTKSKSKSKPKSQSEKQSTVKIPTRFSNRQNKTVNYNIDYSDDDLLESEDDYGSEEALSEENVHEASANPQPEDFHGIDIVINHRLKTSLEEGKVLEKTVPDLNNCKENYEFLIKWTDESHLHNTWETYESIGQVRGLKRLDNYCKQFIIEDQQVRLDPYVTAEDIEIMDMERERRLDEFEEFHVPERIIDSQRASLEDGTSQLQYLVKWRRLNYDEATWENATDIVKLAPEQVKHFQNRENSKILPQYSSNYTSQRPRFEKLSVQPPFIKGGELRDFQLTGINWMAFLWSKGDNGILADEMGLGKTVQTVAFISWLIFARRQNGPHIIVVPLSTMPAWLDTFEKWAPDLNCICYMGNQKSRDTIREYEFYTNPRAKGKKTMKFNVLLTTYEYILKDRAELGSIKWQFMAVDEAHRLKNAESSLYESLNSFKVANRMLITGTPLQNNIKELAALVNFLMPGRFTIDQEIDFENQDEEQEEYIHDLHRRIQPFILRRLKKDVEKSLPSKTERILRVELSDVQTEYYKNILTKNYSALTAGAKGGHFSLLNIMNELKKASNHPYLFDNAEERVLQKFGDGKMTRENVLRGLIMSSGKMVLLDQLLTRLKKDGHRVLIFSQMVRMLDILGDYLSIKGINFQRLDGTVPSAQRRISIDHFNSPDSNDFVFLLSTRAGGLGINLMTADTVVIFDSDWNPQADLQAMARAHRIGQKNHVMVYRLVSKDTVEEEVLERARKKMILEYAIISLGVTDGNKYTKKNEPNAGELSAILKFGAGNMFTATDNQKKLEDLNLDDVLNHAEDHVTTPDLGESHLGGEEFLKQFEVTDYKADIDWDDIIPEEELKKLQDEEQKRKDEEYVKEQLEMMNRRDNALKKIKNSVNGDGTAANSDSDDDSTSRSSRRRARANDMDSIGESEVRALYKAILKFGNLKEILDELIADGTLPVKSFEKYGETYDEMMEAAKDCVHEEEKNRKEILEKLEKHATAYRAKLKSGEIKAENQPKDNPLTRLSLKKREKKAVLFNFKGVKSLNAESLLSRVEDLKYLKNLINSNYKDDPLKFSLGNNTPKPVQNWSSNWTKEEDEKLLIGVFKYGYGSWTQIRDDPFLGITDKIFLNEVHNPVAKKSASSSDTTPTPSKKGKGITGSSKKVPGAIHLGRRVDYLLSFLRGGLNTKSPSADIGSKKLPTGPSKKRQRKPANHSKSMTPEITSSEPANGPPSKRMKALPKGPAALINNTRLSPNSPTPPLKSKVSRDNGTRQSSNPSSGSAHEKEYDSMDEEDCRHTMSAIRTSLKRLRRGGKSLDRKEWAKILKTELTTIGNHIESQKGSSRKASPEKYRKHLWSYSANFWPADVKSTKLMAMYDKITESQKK

`Cc1nc(CN2C(=O)CCC23CCN(c2ncccn2)CC3)cs1`: the Percent Effect is -1.55% in [1]; 16% in [2]; -2.28% in experiment [3]; 4.1% in experiment [4]; 5.02% with Trypanosoma cruzi; -54.7% in [5]. Besides, the Percent Effect in experiment [6] was 19.3%; in the experiment listed under Homo sapiens, -8.11%; in experiment [7], 5.21%; in experiment [8] it was 5%; in experiment [9] it was -8.28%.
Regarding `Cc1ccc(CC(=O)N2CCCC(c3nc(C)cs3)C2)cn1` (stereo unspecified), the Percent Effect in [1] was -5.58%; in experiment [2] it was -2.7%; in experiment [3], -3.92%; in experiment [4], 13.4%; in the experiment with Trypanosoma cruzi, -0.0929%; in [5], -0.554%. Besides, the Percent Effect is 0.539% in experiment [6]; -13.1% in the experiment listed under Homo sapiens; 0.99% in experiment [7]; -6.1% in experiment [8]; 7.44% in experiment [9].
Consider `CCc1noc(C)c1C(=O)N(C)Cc1ncc(C)c(OC)c1C`, for which the Percent Effect in [1] was -5.87%; in experiment [2] it was 10.4%; in experiment [3], 5.05%; in experiment [4], -5.08%; with Trypanosoma cruzi, 6.76%; in experiment [5], 2.32%. In addition, the Percent Effect was 7.36% in experiment [6]; 7.84% in the experiment listed under Homo sapiens; 8.57% in [7]; 18.8% in experiment [8]; -14.6% in experiment [9].
Turning to `c1nc2n(n1)CC(NCc1nc(-c3ccsc3)no1)CC2` (stereo unspecified), the Percent Effect in [1] was -3.43%; in experiment [2], 0%; in [3], -5.33%; in experiment [4] it was -3.06%; in the experiment on Trypanosoma cruzi, -1.02%; in experiment [5], -0.554%. Further, the Percent Effect in [6] is -5.92%; in the experiment filed under Homo sapiens, 4.74%; in experiment [7], 2.97%; in experiment [8] it was 6.1%; in experiment [9], 7.25%.
Take `CCC(=O)N1CCc2[nH]cnc2C12CCN(C(=O)CCS(C)(=O)=O)CC2`: the Percent Effect in experiment [1] was 1.36%; in experiment [2], 6.94%; in experiment [3] it was -9.27%; in [4] it was 3.42%; in the experiment on Trypanosoma cruzi, 4.37%; in [5] it was 23.4%. In addition, the Percent Effect is 19.1% in experiment [6]; 22.1% in the experiment listed under Homo sapiens; 5.26% in experiment [7]; 7.69% in experiment [8]; -2.55% in experiment [9].
For `CO[C@H]1CO[C@@]2(CCCN(C(=O)C3=CCCCC3)C2)C1`, the Percent Effect in [1] is -5.62%; in [2], 13.3%; in experiment [3], 1.22%; in experiment [4], -1.82%; in the experiment with Trypanosoma cruzi it was 1.35%; in experiment [5], -47.5%. In addition, the Percent Effect in experiment [6] is 8.03%; in the experiment filed under Homo sapiens it was 0.996%; in experiment [7], 3.12%; in [8], 2.5%; in [9], -8%.
Consider `COc1ncccc1NC(=O)NC1CCOc2ccccc21` (stereo unspecified), for which the Percent Effect in [1] is -1.57%; in experiment [2], 16.2%; in [3], -3.28%; in experiment [4] it was 8.29%; in the experiment with Trypanosoma cruzi it was 5.29%; in experiment [5], -4.62%. In addition, the Percent Effect is 8.08% in experiment [6]; 23.4% in the experiment filed under Homo sapiens; 6.93% in experiment [7]; 25.6% in [8]; -3.65% in [9].
Take `COCCc1noc(CNC2CCc3nc(C(C)C)nn3C2)n1` (stereo unspecified): the Percent Effect in experiment [1] was -1.47%; in experiment [2], 2.6%; in experiment [3], 8.06%; in experiment [4] it was -4.34%; with Trypanosoma cruzi it was -1.27%; in [5], -2.74%. Further, the Percent Effect in experiment [6] was 6.39%; in the experiment listed under Homo sapiens, 17.2%; in experiment [7], 0.952%; in experiment [8], 0%; in experiment [9] it was -13.7%.
On to `CCc1nc(CC(=O)N2CCOCC2c2ncon2)cs1` (stereo unspecified), for which the Percent Effect was -0.574% in [1]; -2.7% in experiment [2]; -3.99% in [3]; -2.13% in experiment [4]; -3.99% in the experiment on Trypanosoma cruzi; 1.29% in [5]. The Percent Effect was 5.75% in experiment [6]; -8.37% in the experiment listed under Homo sapiens; 0% in experiment [7]; -1.22% in experiment [8]; 2.33% in [9].
Regarding `Cc1cc(N(C)Cc2noc(C)n2)n2nc(C)c(C)c2n1`, the Percent Effect was -2.12% in [1]; 9.72% in [2]; -8.49% in experiment [3]; -4.19% in experiment [4]; -1.07% in the experiment with Trypanosoma cruzi; 3.97% in [5]. Also, the Percent Effect in [6] was 15.6%; in the experiment filed under Homo sapiens, 9.15%; in experiment [7], 4.21%; in experiment [8], 10.3%; in experiment [9] it was -4.2%.
Take `CC(C)c1n[nH]c(C2CN(Cc3nnc(C4CC4)o3)CCO2)n1` (stereo unspecified): the Percent Effect in experiment [1] is -2.46%; in [2] it was 0%; in [3], 9.78%; in experiment [4], -2.59%; with Trypanosoma cruzi, -3.87%; in [5] it was -8.37%. Also, the Percent Effect was 6.47% in [6]; 27.6% in the experiment filed under Homo sapiens; -5.42% in experiment [7]; -11.4% in experiment [8]; -1.54% in [9].
